Data as given in publication PMC4336329 (PLoS ONE, 2015).
Out of some 310,000 compounds screened, about 14,000 (4.5%) showed an effect of 50% or more. Effects have a minus sign here. The entries come from a sample that favours strong results as a whole.

What follows are compounds tested against human ether-à-go-go-related gene (hERG) potassium channel (human, UniProt Q12809) (assay: primary screen, population patch clamp on CHO cells stably expressing hERG; higher = less effect of the substance).
Chain of human ether-à-go-go-related gene (hERG) potassium channel (Q12809 whole entry, looked up): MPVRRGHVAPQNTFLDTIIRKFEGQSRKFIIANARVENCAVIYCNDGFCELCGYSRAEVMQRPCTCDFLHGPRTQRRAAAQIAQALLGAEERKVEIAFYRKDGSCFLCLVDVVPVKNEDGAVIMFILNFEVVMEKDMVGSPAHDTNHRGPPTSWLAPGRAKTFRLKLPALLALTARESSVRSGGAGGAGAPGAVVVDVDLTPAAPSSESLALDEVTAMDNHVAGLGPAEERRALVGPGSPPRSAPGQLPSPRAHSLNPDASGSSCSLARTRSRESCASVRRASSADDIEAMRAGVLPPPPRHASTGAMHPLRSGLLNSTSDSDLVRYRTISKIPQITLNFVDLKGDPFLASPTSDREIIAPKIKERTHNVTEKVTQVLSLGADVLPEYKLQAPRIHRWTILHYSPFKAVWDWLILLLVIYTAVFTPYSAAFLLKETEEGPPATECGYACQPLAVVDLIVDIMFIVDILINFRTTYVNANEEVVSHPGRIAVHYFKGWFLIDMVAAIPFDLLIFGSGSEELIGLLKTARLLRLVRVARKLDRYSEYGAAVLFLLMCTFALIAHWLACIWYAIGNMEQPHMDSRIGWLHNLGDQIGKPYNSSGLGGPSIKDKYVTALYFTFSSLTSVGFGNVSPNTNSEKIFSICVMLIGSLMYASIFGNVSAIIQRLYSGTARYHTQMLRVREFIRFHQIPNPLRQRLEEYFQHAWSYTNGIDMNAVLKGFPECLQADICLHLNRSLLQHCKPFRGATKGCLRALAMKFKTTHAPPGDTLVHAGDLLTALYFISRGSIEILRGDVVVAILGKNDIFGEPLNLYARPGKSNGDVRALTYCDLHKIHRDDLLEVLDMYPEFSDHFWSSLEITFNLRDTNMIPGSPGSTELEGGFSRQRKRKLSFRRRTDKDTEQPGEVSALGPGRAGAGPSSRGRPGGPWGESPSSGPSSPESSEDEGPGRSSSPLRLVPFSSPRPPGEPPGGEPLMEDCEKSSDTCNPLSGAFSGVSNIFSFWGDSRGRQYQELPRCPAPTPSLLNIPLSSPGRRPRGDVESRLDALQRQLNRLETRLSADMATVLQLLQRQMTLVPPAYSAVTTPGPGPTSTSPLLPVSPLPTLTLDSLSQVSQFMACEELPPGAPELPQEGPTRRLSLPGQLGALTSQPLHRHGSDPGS
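Note: peak tail current of the secondary pulse compared with the same well before compound.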

| Compound | hERG current change (%, negative = inhibition) at 10uM [%] |
| --- | --- |
| CC(c1ccccc1)n1c(CCCO)nc2ccccc21 (stereo not drawn) | -2.26 |
| CCc1cccc(NS(=O)(=O)c2c(C)nc3scc(C)n3c2=O)c1 | 9.84 |
| CCOc1ccc(C(=O)Nc2ccccc2N2CCN(C(=O)c3ccccc3)CC2)cc1[N+](=O)[O-] | -83.3 |
| C/C(=N\NC(=O)c1cc(-c2cccnc2)nc2ccccc12)c1ccccc1O | 0.355 |
| CCOC(=O)c1cnc2ccc(OCC)cc2c1NCCCN1CCOCC1.Cl | -75.6 |
| COc1ccc(NC(=O)CN2CCCC2)cc1 | 15.7 |
| CCOC(=O)N/N=C(/C)c1ccc([N+](=O)[O-])o1 | -25.4 |
| c1ccc(Cn2nnnc2CN2CCN(Cc3ccc4c(c3)OCO4)CC2)cc1 | -61.1 |
| CCC(CC)NCc1ccc2c(c1)c1ccccc1n2CC.O=C(O)C(=O)O | -28.5 |
| O=C(NCC(c1ccco1)N1CCCC1)c1ccccc1Sc1ccc(C(F)(F)F)cc1[N+](=O)[O-] (stereo not drawn) | -55.4 |
| CSc1ccccc1C(=O)NCC(c1ccco1)N(C)C (stereo not drawn) | 16.9 |
| Fc1ccccc1C1CCN(Cc2nc(CC3CC3)no2)C1 (stereo not drawn) | 2.1 |
| COc1ccc(CNC(=O)COc2ccc([N+](=O)[O-])cc2)cc1 | -64.5 |
| COc1cc(/C=C(\C#N)c2nn(CCO)c(N)c2C#N)cc(OC)c1OC | 12.5 |
| CN1CCN(CC(O)COc2ccc(OCC(O)CN3CCN(C)CC3)cc2)CC1 (stereo not drawn) | -7.27 |
| CCCc1cc2c(cc1NC(=O)c1ccccc1F)OCO2 | -11.3 |
| O=C(O)CCC(=O)N1CCN(c2cccc(Cl)c2)CC1 | 12 |
| COc1cc2cc(CN(CCN3CCCC3)C(=O)Nc3ccc(F)cc3)c(=O)[nH]c2cc1OC | -7.92 |
| O=C(CCN1CCN(c2ccc(F)cc2)CC1)Nc1ccc(F)cc1 | -56.8 |

| Compound | hERG current change (%, negative = inhibition) at 10uM [%] |
| --- | --- |
| O=C(c1ccc(CS(=O)c2ccccc2Cl)o1)N1CCCCCC1 (stereo not drawn) | 14.5 |
| C/C(=N\NC(=O)c1csc(C)c1C)c1ccc(Cl)s1 | -0.674 |
| COc1ccc(Cc2noc(CN3CCC(c4ccncc4)CC3)n2)cc1OC | -20 |
| COC(=O)c1ccc(CSc2nc3cc(Cl)ccc3s2)o1 | 9.32 |
| COc1ccccc1-n1ccnc(SCC(=O)NCc2ccccc2Cl)c1=O | 8.39 |
| CCn1c(SCC(=O)Nc2cc(C)nn2-c2ccccc2)nnc1-c1cccs1 | -12.9 |
| COC(=O)c1ccc(N=C(c2ccccc2)c2c(O)n(C)c(=O)n(C)c2=O)cc1 | 6.79 |
| COc1ccc(N(C)S(=O)(=O)c2cccc(C(=O)NC3CCCCC3C)c2)cc1 (stereo not drawn) | -6.33 |
| CCn1c(NCc2ccc(OC)cc2)nc2ccccc21 | -21.7 |
| Cc1cc([N+](=O)[O-])nn1CC(=O)Nc1ccccn1 | 5.51 |
| O=C(Nc1sc2c(c1C(=O)N1CCOCC1)CCCCC2)c1cccnc1 | 17 |
| CCCNC(=O)C(=O)Nc1ccc2c(c1)N(S(=O)(=O)c1cccs1)CCC2 | -33.6 |
| C=C(C)c1cccc(C(C)(C)NC(=O)N2CCN(C/C=C/c3ccccc3)CC2)c1 | -62.9 |
| Cc1cc(C)cc(N=C2NC(=O)CS2)c1 | 0.159 |
| CC(=O)NC(CC(=O)N1CCN(C(C)=O)CC1)c1ccccc1 (stereo not drawn) | 27 |
| COc1ccc(C)c2sc(N(CCN(C)C)C(=O)c3ccc4ccccc4c3)nc12.Cl | -20.7 |
| Cc1ccc2c(c1)-c1c(cnn1CC(=O)N(Cc1ccco1)C1CCCCC1)CO2 | -13 |
| CN1CCN(S(=O)(=O)c2cc(C(F)(F)F)ccc2Cl)CC1.Cl | 10.4 |
| COc1ccc(NC(=O)CN2CCCCC2)cc1.O=C(O)C(=O)O | 3.8 |

| Compound | hERG current change (%, negative = inhibition) at 10uM [%] |
| --- | --- |
| CC(=O)Nc1ccc(CN2CCC(n3nccc3NC(=O)CCc3ccccc3)CC2)cc1 | -5.87 |
| CC(C)CC(=O)NC(=S)Nc1sc2c(c1C(N)=O)CCC2 | 15.7 |
| Cc1ccc(S(=O)(=O)N/N=C/c2ccc(OCC(=O)Nc3ccccc3Cl)cc2)cc1 | 1.73 |
| CC(=O)Oc1cccc(C(=O)Nc2ccccc2NC(=O)c2cccc(OC(C)=O)c2)c1 | 9.7 |
| O=C(NCc1ccccn1)C(=O)NCC1OCCN1S(=O)(=O)c1ccc(F)cc1 (stereo not drawn) | 11.7 |
| Nc1c(C(=O)NCc2ccc(F)cc2)c2nc3ccccc3nc2n1CCCN1CCOCC1 | 0.0395 |
| COc1ccc2c(c1)C(C)CC(C)(C)N2C(=O)CSc1ncn[nH]1 (stereo not drawn) | -10.9 |
| CCN(CC(=O)Nc1ccc(NC(C)=O)cc1)C(=O)c1cccc(-n2cccc2)c1 | 0.603 |
| CCOC(=O)c1cc2c(ccn2-c2ccc(F)cc2)n1CC(=O)N1CCN(C(=O)c2ccco2)CC1 | -26.1 |
| CSc1ccccc1OCc1cc(C(=O)N2CCCC(C)C2)no1 (stereo not drawn) | -0.622 |
| Cl.Nc1nc(N2CCN(C/C=C/c3ccccc3)CC2)nc2ccccc12 | -67.7 |
| Cc1ccc(Cn2c(N3CCN(C)CC3)nc3c2c(=O)[nH]c(=O)n3C)cc1 | -14.9 |
| Cc1nnc2ccc(-c3cccc(NC(=O)c4ccco4)c3)nn12 | -5.08 |
| Cc1ccnc(NS(=O)(=O)c2cccc([N+](=O)[O-])c2)c1 | 0.0315 |
| CCOC(=O)c1c(CN2CCC(C)CC2)n(C)c2cc(Br)c(OC)cc12 | 10.5 |
| O=C(CNC(=O)c1ccccc1)NCc1nc2ccccc2[nH]1 | 3.76 |
| CCNC(=O)CC1C(=O)N(c2ccccc2)C(=O)N1CCC(C)C (stereo not drawn) | 5.26 |
| CN(C)CCCNc1ncnc2oc(-c3ccccc3)c(-c3ccccc3)c12 | -69.5 |
| CN1CCN(C(=O)c2ccc(CS(=O)Cc3ccc(Cl)cc3)o2)CC1 (stereo not drawn) | 13.1 |
